# Experimental data from the supplement of paper PMC11732987, “Enantioselective OTUD7B fragment discovery through chemoproteomics screening and high-throughput optimisation” (Communications Chemistry, 2025).
# Unmarked numbers belong to inactive results.
# Tests used:
# Experiment in all cases: log2 ratio of Biotin-Ahx-Ub-VS probe labelling (fragment/DMSO); higher = less target engagement (more negative = stronger competition), active = hit call of the paper (q ≤ 0.05, log2 ratio ≤ -1)
# Conditions in all cases: compound concentration: 200 uM; treatment time: 3 h
# [1] = molecular target: T1, OTUD6B (UniProt Q8N6M0)
# T1 sequence (whole entry): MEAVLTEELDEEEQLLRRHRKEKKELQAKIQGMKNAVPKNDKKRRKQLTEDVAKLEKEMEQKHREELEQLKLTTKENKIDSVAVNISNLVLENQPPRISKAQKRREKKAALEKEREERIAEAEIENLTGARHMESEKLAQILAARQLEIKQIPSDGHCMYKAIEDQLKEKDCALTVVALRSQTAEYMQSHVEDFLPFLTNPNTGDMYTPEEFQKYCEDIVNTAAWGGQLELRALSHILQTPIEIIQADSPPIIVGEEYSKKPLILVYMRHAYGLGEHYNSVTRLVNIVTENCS
# Outline: (§1)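 Triplicate samples of HEK293T lysate, 495 µg each, received fragment at 200 µM or vehicle for 3 h, followed by Biotin-Ahx-Ub-VS (0.5 µM final) for 1 h. After NeutrAvidin enrichment of labelled DUBs and LysC/trypsin digestion, peptides were run by diaPASEF LC-MS/MS. The values are average log2 fragment/vehicle ratios from global-median-normalised Spectronaut label-free quantities, tested by unpaired t-test on proteins having ≥2 unique peptides.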
# [2] = molecular target: T2, OTUD7B (UniProt Q6GQQ9)
# T2 sequence (whole entry): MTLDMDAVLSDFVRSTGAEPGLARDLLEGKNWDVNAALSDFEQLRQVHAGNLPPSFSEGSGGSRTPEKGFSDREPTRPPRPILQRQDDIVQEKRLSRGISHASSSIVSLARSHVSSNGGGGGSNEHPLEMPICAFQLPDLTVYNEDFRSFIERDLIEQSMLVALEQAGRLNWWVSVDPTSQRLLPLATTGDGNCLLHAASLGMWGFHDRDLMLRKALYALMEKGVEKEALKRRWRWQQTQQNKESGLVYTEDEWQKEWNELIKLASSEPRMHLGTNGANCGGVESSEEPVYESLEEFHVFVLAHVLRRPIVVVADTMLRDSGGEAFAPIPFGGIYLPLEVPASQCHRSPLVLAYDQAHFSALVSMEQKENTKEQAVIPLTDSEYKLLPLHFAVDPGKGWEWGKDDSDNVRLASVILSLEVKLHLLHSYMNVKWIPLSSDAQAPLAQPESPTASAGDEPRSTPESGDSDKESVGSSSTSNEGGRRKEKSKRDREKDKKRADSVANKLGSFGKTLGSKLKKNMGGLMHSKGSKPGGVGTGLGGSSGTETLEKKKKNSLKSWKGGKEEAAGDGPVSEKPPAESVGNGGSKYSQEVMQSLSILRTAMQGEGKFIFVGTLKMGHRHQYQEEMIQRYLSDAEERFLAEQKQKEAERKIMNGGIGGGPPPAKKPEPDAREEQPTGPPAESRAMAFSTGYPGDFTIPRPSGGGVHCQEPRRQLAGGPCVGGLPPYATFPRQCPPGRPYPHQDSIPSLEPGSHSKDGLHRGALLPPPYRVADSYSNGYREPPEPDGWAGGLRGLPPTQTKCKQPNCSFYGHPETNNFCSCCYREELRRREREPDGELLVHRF
# Outline: as §1
# [3] = molecular target: PRPF8 (UniProt Q6P2Q9)
# Outline: as §1
# [4] = molecular target: T3, PSMD7 (UniProt P51665)
# T3 sequence (whole entry): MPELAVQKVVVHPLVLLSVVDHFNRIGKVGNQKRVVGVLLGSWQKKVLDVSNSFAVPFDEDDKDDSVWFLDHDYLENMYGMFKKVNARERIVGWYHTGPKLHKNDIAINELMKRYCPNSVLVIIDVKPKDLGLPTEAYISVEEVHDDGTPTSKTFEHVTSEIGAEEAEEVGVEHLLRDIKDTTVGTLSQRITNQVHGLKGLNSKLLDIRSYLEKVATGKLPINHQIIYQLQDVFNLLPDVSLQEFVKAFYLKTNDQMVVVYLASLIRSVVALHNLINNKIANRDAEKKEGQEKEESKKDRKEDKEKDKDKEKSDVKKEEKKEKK
# Outline: as §1
# [5] = molecular target: UCHL1 (UniProt P09936)
# Outline: as §1
# [6] = molecular target: T4, UCHL3 (UniProt P15374)
# T4 sequence (whole entry): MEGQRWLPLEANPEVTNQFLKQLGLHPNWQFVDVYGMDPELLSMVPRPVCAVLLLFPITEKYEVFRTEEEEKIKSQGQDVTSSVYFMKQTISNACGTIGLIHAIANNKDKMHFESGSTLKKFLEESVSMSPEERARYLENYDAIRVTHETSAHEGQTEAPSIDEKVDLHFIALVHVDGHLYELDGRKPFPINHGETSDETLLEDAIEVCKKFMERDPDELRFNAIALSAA
# Outline: as §1
# [7] = molecular target: T5, UCHL5 (UniProt Q9Y5K5)
# T5 sequence (whole entry): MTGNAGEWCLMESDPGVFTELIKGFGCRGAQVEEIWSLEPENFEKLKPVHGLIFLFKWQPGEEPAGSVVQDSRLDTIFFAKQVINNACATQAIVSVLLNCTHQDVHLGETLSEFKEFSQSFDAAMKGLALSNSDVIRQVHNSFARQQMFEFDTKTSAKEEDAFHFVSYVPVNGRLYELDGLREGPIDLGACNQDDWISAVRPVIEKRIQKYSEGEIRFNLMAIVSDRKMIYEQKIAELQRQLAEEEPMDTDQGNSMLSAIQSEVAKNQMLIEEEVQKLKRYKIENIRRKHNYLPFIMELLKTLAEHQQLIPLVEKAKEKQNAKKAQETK
# Outline: as §1
# [8] = molecular target: USP10 (UniProt Q14694)
# Outline: as §1
# [9] = molecular target: T6, USP15 (UniProt Q9Y4E8)
# T6 sequence (whole entry): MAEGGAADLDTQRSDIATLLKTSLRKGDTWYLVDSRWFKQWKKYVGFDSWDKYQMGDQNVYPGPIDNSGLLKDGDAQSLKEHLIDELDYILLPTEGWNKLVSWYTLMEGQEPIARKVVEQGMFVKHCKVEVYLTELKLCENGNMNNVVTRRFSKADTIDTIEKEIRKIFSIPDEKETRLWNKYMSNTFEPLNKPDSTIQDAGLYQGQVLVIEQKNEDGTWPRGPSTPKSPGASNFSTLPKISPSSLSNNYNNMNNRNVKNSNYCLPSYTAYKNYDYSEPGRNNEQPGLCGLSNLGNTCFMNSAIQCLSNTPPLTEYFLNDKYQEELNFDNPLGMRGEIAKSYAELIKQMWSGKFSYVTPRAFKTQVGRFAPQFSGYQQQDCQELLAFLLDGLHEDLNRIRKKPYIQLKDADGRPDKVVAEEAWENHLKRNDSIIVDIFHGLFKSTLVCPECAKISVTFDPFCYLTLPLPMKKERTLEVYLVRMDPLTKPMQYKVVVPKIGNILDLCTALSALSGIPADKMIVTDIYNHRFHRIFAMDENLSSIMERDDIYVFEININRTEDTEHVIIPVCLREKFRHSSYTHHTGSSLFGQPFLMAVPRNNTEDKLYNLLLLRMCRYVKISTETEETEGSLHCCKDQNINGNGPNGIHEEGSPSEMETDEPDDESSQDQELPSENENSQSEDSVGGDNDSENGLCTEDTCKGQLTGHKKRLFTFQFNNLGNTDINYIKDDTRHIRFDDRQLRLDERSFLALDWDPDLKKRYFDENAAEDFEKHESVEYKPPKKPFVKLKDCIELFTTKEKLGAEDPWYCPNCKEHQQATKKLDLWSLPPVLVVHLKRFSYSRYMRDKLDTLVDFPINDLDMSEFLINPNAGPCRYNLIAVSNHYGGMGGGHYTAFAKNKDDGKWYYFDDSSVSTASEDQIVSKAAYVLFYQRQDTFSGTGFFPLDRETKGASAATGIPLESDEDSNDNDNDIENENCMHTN
# Outline: as §1
# [10] = molecular target: USP16 (UniProt Q9Y5T5)
# Outline: as §1
# Sequence of UCHL1 (P09936 whole entry, looked up): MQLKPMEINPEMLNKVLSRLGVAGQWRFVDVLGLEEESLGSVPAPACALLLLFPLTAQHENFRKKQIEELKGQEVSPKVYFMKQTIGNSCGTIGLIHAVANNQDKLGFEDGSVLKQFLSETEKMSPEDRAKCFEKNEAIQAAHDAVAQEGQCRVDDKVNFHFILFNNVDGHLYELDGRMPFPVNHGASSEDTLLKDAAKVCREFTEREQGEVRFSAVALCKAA
# Sequence of USP16 (Q9Y5T5 whole entry, looked up): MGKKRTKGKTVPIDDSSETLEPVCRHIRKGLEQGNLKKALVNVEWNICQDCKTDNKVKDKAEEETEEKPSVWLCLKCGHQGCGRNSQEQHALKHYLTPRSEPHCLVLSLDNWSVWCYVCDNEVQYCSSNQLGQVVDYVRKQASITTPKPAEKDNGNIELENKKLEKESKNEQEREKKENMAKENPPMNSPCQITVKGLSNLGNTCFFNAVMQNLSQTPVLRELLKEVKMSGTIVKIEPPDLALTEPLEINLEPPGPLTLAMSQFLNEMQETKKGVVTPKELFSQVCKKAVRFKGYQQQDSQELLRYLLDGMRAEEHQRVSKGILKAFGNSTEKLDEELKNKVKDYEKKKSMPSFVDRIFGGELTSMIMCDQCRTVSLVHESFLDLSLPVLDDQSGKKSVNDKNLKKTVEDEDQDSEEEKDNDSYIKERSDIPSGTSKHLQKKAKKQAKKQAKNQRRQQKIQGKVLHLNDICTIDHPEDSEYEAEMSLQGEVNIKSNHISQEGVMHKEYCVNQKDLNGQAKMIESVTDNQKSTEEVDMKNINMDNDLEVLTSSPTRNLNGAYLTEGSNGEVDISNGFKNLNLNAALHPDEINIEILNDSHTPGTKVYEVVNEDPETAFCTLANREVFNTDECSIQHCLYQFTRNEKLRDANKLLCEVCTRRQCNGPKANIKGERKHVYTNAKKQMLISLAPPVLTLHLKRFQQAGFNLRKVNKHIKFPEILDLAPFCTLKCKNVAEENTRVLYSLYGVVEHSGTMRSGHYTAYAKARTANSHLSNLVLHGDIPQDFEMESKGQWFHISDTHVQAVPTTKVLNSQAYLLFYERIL
# Sequence of USP10 (Q14694 whole entry): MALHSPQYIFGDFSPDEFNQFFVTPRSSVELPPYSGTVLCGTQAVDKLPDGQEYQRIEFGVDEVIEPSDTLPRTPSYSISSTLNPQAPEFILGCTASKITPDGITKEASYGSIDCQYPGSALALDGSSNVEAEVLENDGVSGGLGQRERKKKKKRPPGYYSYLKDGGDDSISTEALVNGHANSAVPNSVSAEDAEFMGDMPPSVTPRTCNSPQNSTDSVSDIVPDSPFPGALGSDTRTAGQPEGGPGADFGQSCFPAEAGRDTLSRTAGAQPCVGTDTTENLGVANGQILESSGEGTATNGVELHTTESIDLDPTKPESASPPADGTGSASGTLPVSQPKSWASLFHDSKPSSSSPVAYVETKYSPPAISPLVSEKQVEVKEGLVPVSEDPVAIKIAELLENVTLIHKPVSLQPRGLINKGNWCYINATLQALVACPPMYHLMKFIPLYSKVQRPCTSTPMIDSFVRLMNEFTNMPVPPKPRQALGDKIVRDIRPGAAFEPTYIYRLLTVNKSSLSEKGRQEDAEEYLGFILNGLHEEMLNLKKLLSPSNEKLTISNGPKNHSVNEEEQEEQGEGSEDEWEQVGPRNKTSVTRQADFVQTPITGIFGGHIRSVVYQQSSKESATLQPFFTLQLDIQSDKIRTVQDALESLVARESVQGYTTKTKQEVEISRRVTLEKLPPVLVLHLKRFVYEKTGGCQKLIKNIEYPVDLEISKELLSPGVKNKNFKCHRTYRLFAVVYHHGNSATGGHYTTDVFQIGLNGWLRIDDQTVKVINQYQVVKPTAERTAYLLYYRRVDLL
smiles,measurement,setting,value
O=C(CCl)N1CCCCC12CCOCC2,log2 ratio of Biotin-Ahx-Ub-VS probe labelling,[1],-0.371
same,log2 ratio of Biotin-Ahx-Ub-VS probe labelling,[2],-0.652
same,log2 ratio of Biotin-Ahx-Ub-VS probe labelling,[3],-0.0698
same,log2 ratio of Biotin-Ahx-Ub-VS probe labelling,[4],-0.183
same,log2 ratio of Biotin-Ahx-Ub-VS probe labelling,[5],-2.07 (active)
same,log2 ratio of Biotin-Ahx-Ub-VS probe labelling,[6],-0.176
same,log2 ratio of Biotin-Ahx-Ub-VS probe labelling,[7],-0.503
same,log2 ratio of Biotin-Ahx-Ub-VS probe labelling,[8],-0.064
same,log2 ratio of Biotin-Ahx-Ub-VS probe labelling,[9],-0.474
same,log2 ratio of Biotin-Ahx-Ub-VS probe labelling,[10],-0.51
